About 83,000 compounds went through this panel and 20% of them were active in at least one assay; those are over-represented in the sample as a whole.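 A percent growth of 40 corresponds to 60% growth inhibition; 0 means no net growth; -100 means all cells died. Active threshold: below 10.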 The source made the active and inactive calls.
System: MDA-MB-435 melanoma
Assay: NCI-60 one-dose screen, 48 h (100 = growth as untreated, 0 = no growth, -100 = all killed)
Details: 10 µM

SMILES	growth
Oc1cccc(-c2nc3sccn3c2-c2ccncn2)c1	46% (inactive)
CCOC(=O)c1cc(C(=O)c2cc(OC)c(OC)c(OC)c2)n2ccc(-c3cc[n+](CC(=O)c4cc(OC)c(OC)c(OC)c4)cc3)cc12	68.7% (inactive)
C[C@H]1[C@H](OC(=O)CCC(=O)O)O[C@@H]2O[C@]3(C)CC[C@H]4[C@H](C)CC[C@@H]1[C@@]24OO3	9.74% (active)
COc1ccc(C(=O)N/N=C/c2cc(C(F)(F)F)ccc2Cl)cc1	91.1% (inactive)
COc1ccc(-c2cc(-c3ccc(Cl)cc3)nc(SCCCC(=O)NO)n2)cc1OC	19.6% (inactive)
CCC(=O)OC1CCC2C3CCC(=O)OC3C(C)(CCC(=O)O)CC12C (stereo not given)	-15.3% (active)
OCC1OC(n2ccc3c(NO)ncnc32)C(O)C1O (stereo not given)	-54.5% (active)
CC(C)(C)c1ccc(S(=O)(=O)N[C@H]2CC[C@H]3[C@@H]4CCc5cc(O)c([N+](=O)[O-])cc5[C@H]4CC[C@]23C)cc1	80.3% (inactive)
COc1cc(-c2nn(-c3cccc(NC(=O)CCNc4ccc(N5CCOCC5)cc4)c3)cc2-c2ccncc2)ccc1Cl	14.3% (inactive)
COc1cc(-c2nn(-c3cccc(NC(=O)CN4CCOCC4)c3)cc2-c2cccnc2)ccc1Cl	6.77% (active)
O=C(CCCSc1nc(-c2ccccc2)cc(-c2ccc(Cl)cc2)n1)NO	21.9% (inactive)
CC(C)N(CCOc1cccc(-c2nc3sccn3c2-c2ccnc(S(C)(=O)=O)n2)c1)C(C)C	86.1% (inactive)
O=C(CCC(C(=O)c1ccccc1)c1ccccc1)c1ccccc1 (stereo not given)	4.52% (active)
COc1ccc(-c2csc(NC(=O)c3ccc(Cc4n[nH]c(=O)c5cccnc45)cc3)n2)cc1	98.8% (inactive)
COc1cc(-c2nn(-c3cccc(NC(=O)CCN4CCN(Cc5ccccc5)CC4)c3)cc2-c2ccncc2)ccc1Cl	-38.3% (active)
COc1cc2cc(Oc3ccc(NC(=O)c4cc(C(F)(F)F)cc(C(F)(F)F)c4)cc3)c(C)nc2cc1OC	49.1% (inactive)
C[C@]12CCC3c4ccc(O)cc4C[C@@H](CCCCCCCCCS(=O)CCCC(F)(F)C(F)(F)F)C3C1CC[C@@H]2O (stereo not given in full)	88.8% (inactive)
Cc1cc(Cl)ccc1Nc1nc(C(F)(F)F)ccc1C(=O)N/N=C/c1cccc(O)c1	56% (inactive)
COc1cc(C(=O)/C=C/c2c[nH]c3ccccc23)cc(OC)c1OC	7.59% (active)
CCOC(=O)CC(S(=O)(=O)c1ccccc1)S(=O)(=O)c1ccccc1	107% (inactive)

SMILES	growth
CCNCC(=O)Nc1ccc(C(=O)OCC)cc1	102% (inactive)
CCCc1cn(CC(=O)Nc2nc3ccccc3s2)nn1	105% (inactive)
COc1cc2cc(Oc3ccc(NC(=O)Nc4ccc(Cl)c(C(F)(F)F)c4)cc3)c(C)nc2cc1OC	-25.7% (active)
COc1cc(/C=C2\CCCC3=C2NC(N)=NC3c2cc(OC)c(OC)c(OC)c2)cc(OC)c1OC (stereo not given)	-17.9% (active)
COc1ccc(-c2cc(-c3ccc(Cl)cc3)nc(SCCCCCCC(=O)NO)n2)cc1OC	69.1% (inactive)
COc1cc2ncnc(NC3CCC(O)CC3)c2cc1OC (stereo not given)	106% (inactive)
COc1cc(C)ccc1Oc1nc(Nc2ccc(N3CCOCC3)cc2)ncc1NC(=O)Nc1cc(C(F)(F)F)cc(C(F)(F)F)c1	81.5% (inactive)
CCC(C)[C@H](NC(C)=O)C(=O)N[C@@H](CCCNC(=N)N)C(=O)N[C@@H](CCCCN)C(=O)N[C@@H](CC1CCC(O)CC1)C(=O)NC(C(=O)N[C@@H](CCSC)C(=O)N[C@@H](CCCNC(=N)N)C(=O)N[C@@]1(C)CCC/C=C\CCC[C@@](C)(C(=O)NC(C(=O)N[C@@H](CCC(=O)O)C(=O)N[C@@H](CC(C)C)C(=O)N[C@H](C(=O)N[C@@H](CCC(=O)O)C(N)=O)C(C)C)[C@@H](C)O)NC(=O)[C@H](CCC(N)=O)NC(=O)[C@H](CC(C)C)NC(=O)[C@H](CC(C)C)NC1=O)[C@@H](C)O (stereo not given in full)	105% (inactive)
CN1C(=O)C2(Nc3cc(Cl)ccc3S2)c2cc(Cl)ccc21 (stereo not given)	98.4% (inactive)
CC(=O)Nc1ccc2c(c1)C(=O)c1cccc(C(=O)O)c1-2	102% (inactive)
O=C(CNc1nnc(-c2cccnc2SCc2ccccc2)s1)Nc1nc(Cl)cc(Cl)n1	114% (inactive)
CCOC(=O)c1cc(C(=O)c2cc(OC)c(OC)c(OC)c2)n2nc(C)ccc12	3.24% (active)
COc1cc(/C=C/c2cc(/C=C/c3ccc(O)c(OC)c3)[nH]c(=O)n2)ccc1O	56.9% (inactive)
O=C1CSC(=S)N1/N=C/c1ccc(Cl)s1	106% (inactive)
COc1ccc(-c2onc(N)c2-c2cc(OC)c3c(c2)OCO3)cc1	-24.1% (active)
COc1cc(/C=C/c2cc(/C=C/c3ccc(O)c(OC)c3)n(C(=O)Nc3ccc(C)cc3)n2)ccc1O	-1.64% (active)
COc1cc(NC(=O)Nc2cnc(Nc3ccc(N4CCOCC4)cc3)nc2Oc2cccc(OC)c2)cc(OC)c1	51.6% (inactive)
CC(=O)N[C@H](C(=O)N[C@@H](CCCNC(=N)N)C(=O)N[C@@H](CCCCN)C(=O)N[C@@H](CCCNC(=N)N)C(=O)NC(C(=O)N[C@@H](CC(C)C)C(=O)N[C@@H](CCCNC(=N)N)C(=O)N[C@@]1(C)CCC/C=C\CCC[C@@](C)(C(=O)N[C@@H](CCCNC(=N)N)C(=O)N[C@@H](CCC(=O)O)C(=O)N[C@@H](CC(C)C)C(=O)N[C@H](C(=O)N[C@@H](CCC(=O)O)C(N)=O)C(C)C)NC(=O)[C@H](CCC(N)=O)NC(=O)[C@H](CC(C)C)NC(=O)[C@H](CC(C)C)NC1=O)[C@@H](C)O)C(C)C (stereo not given in full)	-12.1% (active)
Oc1ccc(/C=N/N=C2c3ccccc3-c3ccccc32)c(O)c1	21.5% (inactive)
C[C@@H](C[C@H](CCO)c1ccccc1)c1ccc2ccccc2c1	-75.3% (active)
